Test results published in PubChem BioAssay (NCI).
Where “and” joins values, the source holds several entries; their conditions need not be identical. Equal entries are not always repeated. The panel holds about 79,000 compounds, 15% with a hit somewhere; the sample as a whole holds those more often. The source holds several records for some structures; these can differ, active in one and inactive in another. Calls of active or inactive are those of the source. No stated cut-off is given here; in the data, active means growth inhibition above about 70%; inactive means the rest.

Assays:
[1] = NCI Yeast Anticancer Drug Screen. Data for the rad50 strain (AID 155);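 further: 0% = growth of vehicle-only cultures of the same strain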; conditions: S. cerevisiae rad50 strain growth inhibition, stronger effect = higher value
Method in brief: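 Cells are treated with compound, grown, and their growth is then scored against vehicle-only cultures of the same repair-deficient yeast strain.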

[2] = NCI Yeast Anticancer Drug Screen. Data for the mec2-1 strain (AID 157); conditions: S. cerevisiae mec2-1 strain, stronger effect = higher value
Method in brief: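 Yeast mec2-1 mutant treated with compound. Readout: growth inhibition vs vehicle controls.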

[3] = NCI Yeast Anticancer Drug Screen. Data for the sgs1 mgt1 strain (AID 161);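 further: 0% = growth of cultures given vehicle only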; conditions: S. cerevisiae sgs1 mgt1 strain, stronger effect = higher value
Method in brief: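 Test agents were incubated with a DNA-repair-mutant yeast strain. Growth was then read and compared against vehicle-treated controls.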

[4] = NCI Yeast Anticancer Drug Screen. Data for the cln2 rad14 strain (AID 165);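 further: 0% = growth equal to vehicle treated cultures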; conditions: S. cerevisiae cln2 rad14 strain, stronger effect = higher value
Method in brief: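 cln2 rad14 yeast strain; compound exposure; growth inhibition read vs vehicle controls.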

[5] = NCI Yeast Anticancer Drug Screen. Data for the bub3 strain (AID 167); conditions: S. cerevisiae bub3 mutant strain, stronger effect = higher value
Method in brief: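 Part of a panel of yeast mutants defective in DNA damage repair or cell cycle regulation. Each strain is grown with compound, and inhibition is calculated relative to solvent-treated cultures.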

[6] = NCI Yeast Anticancer Drug Screen. Data for the mlh1 rad18 strain (AID 175); conditions: S. cerevisiae mlh1 rad18 strain growth inhibition, stronger effect = higher value
Method in brief: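 Yeast w/ defined DNA-repair lesions; compound exposure; growth vs vehicle controls → % inhibition.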

[7] = at 5.0 µM (retest, dose inferred, filed as 0.5)
[8] = at 50.0 µM (retest, dose inferred, filed as 5.0)

Compound	growth inhibition [1, 7]	growth inhibition [1, 8]	growth inhibition ([1]; at 50.0 µM)	growth inhibition [2, 7]	growth inhibition [2, 8]	growth inhibition ([2]; at 50.0 µM)	growth inhibition [3, 7]	growth inhibition [3, 8]	growth inhibition ([3]; at 50.0 µM)	growth inhibition [4, 7]	growth inhibition [4, 8]	growth inhibition ([4]; at 50.0 µM)	growth inhibition [5, 7]	growth inhibition [5, 8]	growth inhibition ([5]; at 50.0 µM)	growth inhibition [6, 7]	growth inhibition [6, 8]	growth inhibition ([6]; at 50.0 µM)
[O-][n+]1onc2ccccc21	47% (inactive)	99% (active)	98.3% (active)	30% (inactive)	99% (active)	52% (inactive)	29% (inactive)	99% (active)	49.9% (inactive)	34% (inactive)	99% (active)	97.7% (active)	38% (inactive)	99% (active)	46.7% (inactive)	63% (inactive)	99% (active)	98.2% (active)
CC(C)C1(NC(=O)C2C=C3c4cccc5[nH]cc(c45)CC3N(C)C2)OC2(O)C3CCCN3C(=O)C(Cc3ccccc3)N2C1=O (stereo unspecified) (tested in a mixture with another compound)	22% (inactive)	97% (active)	98.2% (active)	4% (inactive)	99% (active)	98.6% (active)	4% (inactive)	96% (active)	98.7% (active)	6% (inactive)	98% (active)	96.8% (active)	7% (inactive)	98% (active)	97.5% (active)	6% (inactive)	98% (active)	96.8% (active)
CCN(CCCl)c1ccc(/C=C/C2=[N+](C)c3ccccc3C2(C)C)c(C)c1	-5% (inactive)	98% (active)	62% (inactive)	-1% (inactive)	99% (active)	98.2% (active)	-8% (inactive)	98% (active)	96.8% (active)	-4% (inactive)	97% (active)	71.5% (active)	-6% (inactive)	99% (active)	99.2% (active)	-1% (inactive)	98% (active)	60.8% (inactive)
N#CN(Cc1ccccc1)C(c1ccccc1)(c1ccccc1)c1ccccc1.[Cl][Sn]([c]1ccccc1)([c]1ccccc1)[c]1ccccc1	99% (active)	91% (active)	97.3% (active)	100% (active)	94% (active)	98.3% (active)	100% (active)	91% (active)	98% (active)	99% (active)	85% (active)	97.5% (active)	99% (active)	87% (active)	98.1% (active)	99% (active)	88% (active)	98% (active)
CCCCCCCCCCCCCC(=O)O	-7% (inactive)	18% (inactive)	4.15% (inactive) and 34.9% (inactive)	11% (inactive)	63% (inactive)	7.2% (inactive) and -10.9% (inactive)	11% (inactive)	88% (active)	15.4% (inactive) and 27.3% (inactive)	1% (inactive)	20% (inactive)	66.5% (inactive) and 24.1% (inactive)	-7% (inactive)	29% (inactive)	57.7% (inactive) and 11.7% (inactive)	5% (inactive)	87% (active)	-6.2% (inactive) and 13.4% (inactive)
Clc1c(CI)ccc(CI)c1Cl	22% (inactive)	79% (active)	98.7% (active)	60% (inactive)	90% (active)	97.2% (active)	17% (inactive)	74% (active)	98.7% (active)	34% (inactive)	85% (active)	54.3% (inactive)	62% (inactive)	89% (active)	87.2% (active)	82% (active)	96% (active)	97.5% (active)
CS(=O)(=O)[O-].CS(=O)(=O)[O-].NC1CCCCC1N.[Pt+4] (stereo unspecified)	99% (active)	99% (active)	90.7% (active)	100% (active)	99% (active)	91.2% (active)	100% (active)	99% (active)	92% (active)	100% (active)	99% (active)	90.9% (active)	99% (active)	99% (active)	91.2% (active)	99% (active)	98% (active)	88.3% (active)
[I][Hg][I].c1ccc(N=P(c2ccccc2)(c2ccccc2)c2ccccc2)cc1	99% (active)	99% (active)	99.3% (active)	100% (active)	100% (active)	99.6% (active)	100% (active)	99% (active)	99.6% (active)	99% (active)	99% (active)	98.7% (active)	99% (active)	99% (active)	99.3% (active)	99% (active)	99% (active)	99.3% (active)
C=CCOc1cc2c(ccc1=O)-c1c(cc(OC)c(OC)c1OC)CCC2NC(C)=O (stereo unspecified)	-3% (inactive)	3% (inactive)	96.1% (active)	3% (inactive)	80% (active)	87.6% (active)	-18% (inactive)	45% (inactive)	93.9% (active)	-5% (inactive)	-11% (inactive)	96.3% (active)	-5% (inactive)	66% (inactive)	96.8% (active)	-5% (inactive)	78% (active)	95.5% (active)
CC[C@@]1(O)C[C@H](OC2CC(N(C)C)C(OC3CC(O)C(OC4CCC(=O)C(C)O4)C(C)O3)C(C)O2)c2c(cc3c(c2O)C(=O)c2c(O)ccc(O)c2C3=O)[C@H]1C(=O)OC (stereo partly specified)	95% (active) and 89% (active)	98% (active)	88.1% (active) and 91.8% (active)	95% (active) and 78% (active)	99% (active)	91.2% (active) and 93.5% (active)	95% (active) and 87% (active)	99% (active) and 98% (active)	89.8% (active) and 92.3% (active)	91% (active) and 71% (active)	97% (active)	88.7% (active) and 91.2% (active)	92% (active) and 67% (inactive)	98% (active)	89.3% (active) and 92.3% (active)	96% (active) and 80% (active)	98% (active)	88.2% (active) and 91.7% (active)
COc1cc(C=Nc2ccc(-c3csc(COc4ccccc4)n3)cc2)ccc1N(CCCl)CCCl	12% (inactive)	88% (active)	89.7% (active)	11% (inactive)	92% (active)	88.1% (active)	8% (inactive)	93% (active)	86.2% (active)	2% (inactive)	85% (active)	84.2% (active)	17% (inactive)	88% (active)	86% (active)	77% (active)	92% (active)	90.6% (active)
CCCCCCCCCCCCCCCCCC[N+](C)(C)C	98% (active)	96% (active)	88.5% (active)	99% (active)	97% (active)	91.4% (active)	99% (active)	95% (active)	89.8% (active)	99% (active)	95% (active)	89.9% (active)	99% (active)	96% (active)	87% (active)	97% (active)	96% (active)	89.8% (active)
N#Cc1ccc([Se]c2ccccc2)cc1	91% (active)	96% (active)	73.9% (active)	95% (active)	96% (active)	54.1% (inactive)	-1% (inactive)	67% (inactive)	72.3% (active)	33% (inactive)	73% (active)	57% (inactive)	40% (inactive)	84% (active)	77.9% (active)	89% (active)	97% (active)	56% (inactive)
NC(Cc1c[nH]c2ccccc12)P(=O)(O)O (stereo unspecified)	-1% (inactive)	37% (inactive)	38.1% (inactive)	0% (inactive)	87% (active)	13.4% (inactive)	3% (inactive)	29% (inactive)	-7.75% (inactive)	1% (inactive)	96% (active)	22.9% (inactive)	-9% (inactive)	98% (active)	-0.8% (inactive)	-9% (inactive)	47% (inactive)	26% (inactive)
COc1ccc2c(c1O)-c1cccc3c1[C@@H](C2)N(CCCl)CC3	30% (inactive)	90% (active)	67.6% (inactive)	15% (inactive)	99% (active)	70.8% (active)	28% (inactive)	95% (active)	57.6% (inactive)	13% (inactive)	66% (inactive)	35.4% (inactive)	19% (inactive)	98% (active)	44.4% (inactive)	52% (inactive)	98% (active)	86.6% (active)
CCC[CH2][Sn]1([CH2]CCC)[O]N=Cc2ccccc2[O]1	46% (inactive)	94% (active)	86.8% (active)	50% (inactive)	97% (active)	90.5% (active)	79% (active)	98% (active)	88.2% (active)	62% (inactive)	97% (active)	87.1% (active)	85% (active)	98% (active)	90.1% (active)	73% (active)	97% (active)	88.3% (active)
